In the library only some 2.2% were active in any assay of this set; here they are far more common.
HTR5A inv ag: HTR5A inverse agonists in luminescence cell assay, primary screen, counter-screen for OPRM1-OPRD1 heterodimer inverse agonist project, full-deck HTS; 5-hydroxytryptamine receptor 5A (Homo sapiens), P47898; HTR5A cell line, inverse agonism; inhibition, % at 9.3 µM; 340,000 tested, 0.083% active; AID 504634, 2011; in the data active = inhibition mostly above about 23%, no sharp cut-off; inactive = mostly below about 18%;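 also: 0% = cells with DMSO and 100% = no-cell wells with DMSO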
MOR-DOR ag: agonists of OPRM1-OPRD1 heterodimerization, primary screen, cell-based, luminescence | cells | activation, % at 9.3 µM | 340,000 tested, 0.3% active | Mu-type opioid receptor (Homo sapiens) + Delta-type opioid receptor (Homo sapiens), …; in the data active = activation above about 18%;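 also: 0% = vehicle-treated cells and 100% = reference agonist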
OPRM1-OPRD1 inv: inverse agonists of MOR-DOR heterodimerization, primary screen, cell-based, luminescence; inhibition, % at 9.3 µM; Mu-type opioid receptor (Homo sapiens) + Delta-type opioid receptor (Homo sapiens), …; AID 504357, 2011; cell-based MOR-DOR heterodimer luminescence, inverse agonism; 340,000 tested, 0.21% active; in the data active = inhibition above about 22%, passing the limit was not always enough;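 also: 0% = cells with DMSO and 100% = wells without cells with DMSO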
HTR2A ag: mouse Htr2a agonists via beta-arrestin recruitment, primary screen, cell-based, luminescence; CHO-K1 mHTR2A beta-arrestin complementation; percent of 30 µM serotonin response; activation, % at 7.6 µM; 360,000 tested, 0.66% active;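 active = activation above a run cutoff, the mean activation of all tested compounds plus 3 SD, cut at about 14% in these data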;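 also: 0% = plate median of compound wells and 100% = 30 µM serotonin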
Target sequence (P35363 whole entry, looked up): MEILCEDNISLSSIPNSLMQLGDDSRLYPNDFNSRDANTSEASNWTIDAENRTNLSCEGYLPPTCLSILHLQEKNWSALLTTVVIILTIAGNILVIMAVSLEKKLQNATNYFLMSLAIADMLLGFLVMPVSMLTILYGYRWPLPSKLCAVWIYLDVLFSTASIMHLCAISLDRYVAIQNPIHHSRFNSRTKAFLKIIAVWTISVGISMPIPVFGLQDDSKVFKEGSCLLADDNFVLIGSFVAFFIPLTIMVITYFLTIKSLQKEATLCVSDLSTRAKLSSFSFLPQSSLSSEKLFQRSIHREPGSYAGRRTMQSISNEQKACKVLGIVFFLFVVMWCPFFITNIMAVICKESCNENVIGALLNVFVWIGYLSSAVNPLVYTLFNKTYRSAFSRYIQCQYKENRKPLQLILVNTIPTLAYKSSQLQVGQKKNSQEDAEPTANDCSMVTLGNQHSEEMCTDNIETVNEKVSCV
HTR5A ag ctr: HTR5A agonists in luminescence cell assay, primary screen, counter-screen for OPRM1-OPRD1 heterodimer agonist project, full-deck HTS | cell-based | activation, % at 9.3 µM | 340,000 tested, 0.61% active | AID 504692, 2011; in the data active = activation mostly above about 9.5%, no sharp cut-off; inactive = mostly below about 7.6%;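 also: 0% = cells with vehicle only and 100% = reference agonist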
sPLA2-III inh: human group III sPLA2 inhibitors, primary screen, biochemical, QFRET, BODIPY PC-A2 liposome substrate; 370,000 tested, 0.56% active; Group 3 secretory phospholipase A2 (Homo sapiens), Q9NZ20; AID 743126, 2013; inhibition, % at 12.2 µM; QFRET BODIPY PC-A2 liposome hydrolysis, fluorescence;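 active = inhibition above mean plus 3 SD of compounds lying within the high and low control bounds, cut at about 19% in these data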;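 also: 0% = median of test compound wells and 100% = no enzyme DMSO wells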
hGIII sPLA2 conf: human group III sPLA2 inhibitors, confirmation, biochemical, QFRET, triplicate | shares compounds with sPLA2-III inh | recombinant hGIII-sPLA2, BODIPY PC-A2 QFRET fluorescence | inhibition, % at 12.2 µM | 2,000 tested, 34% active | AID 743280, 2014;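 active = mean inhibition across triplicates above the hit cutoff set in the earlier primary screen, cut at about 19% in these data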;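 also: 0% = enzyme with DMSO and 100% = DMSO wells lacking enzyme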
535nm interf: 535nm fluorescence optical interference, confirmation, artefact control for HGIII-sPLA2 inhibitor project, biochemical, QFRET | shares compounds with sPLA2-III inh | inhibition, % at 12.2 µM | 2,000 tested, 8.5% active | AID 743282, 2014 | BODIPY FL product fluorescence interference;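 active = average inhibition above the solvent-only control mean plus 3 SD, cut at about 6% in these data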;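 also: 0% = DMSO with substrate plus product and 100% = DMSO with substrate alone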
535nm interf DR: 535nm fluorescence optical interference, dose response, artefact control for HGIII-sPLA2 inhibitor project, biochemical, QFRET; shares compounds with sPLA2-III inh; BODIPY FL product fluorescence interference, cell-free; IC50, µM; 240 tested, under 10 active;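 active = IC50 at or below 10 µM; inactive = IC50 above 10 µM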
* hit, by the source's call; . = no result given.

SMILES | HTR5A inv ag | MOR-DOR ag | OPRM1-OPRD1 inv | HTR2A ag | HTR5A ag ctr | sPLA2-III inh | hGIII sPLA2 conf | 535nm interf | others
O=C(CSc1nnc(-c2ccccn2)n1-c1ccc(Cl)cc1)Nc1ccc(S(=O)(=O)Nc2nccs2)cc1 | . | . | . | . | . | -45 | . | .
COC(=O)[C@]12C[C@H](CC(=O)NCc3cccc4ccccc34)C(=O)N(Cc3ccco3)C1=C[C@H](C(C)(C)C)O[C@@H]2C | . | . | . | . | . | -12 | . | .
COc1cccc(C(=O)NCCCNC(=O)c2ccco2)c1 | -3 | 2 | -15 | 5 | -1 | 22* | 1 | -8
C=CCNc1cccc2c1S(=O)(=O)N[C@H](CC(C)C)CO2 | . | . | . | . | . | 5 | . | .
C[C@@H]1CCCN1c1cccc2c1S(=O)(=O)N(C1CC1)CCCO2 | . | . | . | . | . | 11 | . | .
CCCC[C@H](C(=O)N(CC)c1ccccc1)[C@@H](O)c1ccc(Cl)cc1 | . | . | . | . | . | -7 | . | .
Clc1ccc(OCCCN2CCCCC2)c(Br)c1 | 15 | 0 | -1 | -6 | 0 | 22* | -1 | -26
O=C(Nc1cccc(Cl)c1)Nc1cc(S(=O)(=O)N2CCCCC2)ccc1Cl | -2 | 2 | -13 | -4 | 1 | -22 | . | .
CC(=O)N1c2cc(S(=O)(=O)Nc3c(C)n(C)n(-c4ccccc4)c3=O)c(Br)cc2CC1C (stereo not given) | . | . | . | . | . | 0 | . | .
COC(=O)[C@]12C[C@H](CC(=O)N3CCCCC3)C(=O)N(CCc3ccc(OC)c(OC)c3)C1=C[C@H](COCc1ccccc1)O[C@@H]2C | . | . | . | . | . | 5 | . | .
COc1cc(/C=N/n2c(COc3ccccc3)n[nH]c2=S)cc(OC)c1OC(C)=O | 20 | -3 | 16 | 0 | -5 | 24* | 17 | -2
COC(=O)c1ccsc1NS(C)(=O)=O | . | . | . | . | . | 17 | . | .
CCOc1cc(NC(=S)NCc2ccccc2)c(OCC)cc1NC(=O)C(C)C | 6 | -4 | 16 | -2 | -2 | 20* | 29* | -6 | 535nm interf DR=>122
Cc1ccc(C(=O)NC(=S)Nc2c(C)ccc3nsnc23)cc1 | -10 | -2 | 11 | 1 | 4 | 23* | 13 | -7
CC(C)[C@H]1COc2c3ccccc3nn21 | . | . | . | . | . | 10 | . | .
Cc1ccc(NC(=S)NNC(=O)c2ccccc2OC(F)F)cc1 | 9 | -3 | 15 | 1 | 0 | 26* | 21* | 5
O=C(Nc1ccc(COc2ccccc2)cc1)Oc1ccccc1N1CCOCC1 | 10 | -1 | 3 | 6 | -1 | 25* | 2 | -10
CC(=O)N1CCc2c1cccc2S(=O)(=O)NC(CC(C)C)C(=O)Nc1ccccc1C (stereo not given) | . | . | . | . | . | 0 | . | .
COC(=O)C1=C(C)NC(C)=C(C(=O)OC)C1c1ccccn1 | -19 | -3 | 15 | -4 | -4 | 22* | 3 | -5
O=C(Cc1ccccc1)NNC(=S)NC(=O)c1cccs1 | . | . | . | -7 | . | 21* | 35* | -5 | 535nm interf DR=>122
CC(C)Oc1ccc(CC(=O)NNC(=S)Nc2ccccc2)cc1 | -12 | -3 | 16 | 7 | 2 | 29* | 30* | -5 | 535nm interf DR=>122
COc1ccc(S(=O)(=O)N2CCOC2CNC(=O)C(=O)NCc2ccccc2Cl)cc1 (stereo not given) | -11 | -3 | 15 | -6 | -3 | 1 | . | .
Cc1ccc(/C=N/NC(=O)c2ccc3nc[nH]c3c2)o1 | -19 | -1 | 6 | 7 | 4 | 21* | 2 | -2
COc1ccc(/C=C/C(=O)NC(=S)NNC(=O)c2ccco2)cc1 | 15 | -4 | 21 | -6 | -4 | 25* | 53* | -8 | 535nm interf DR=>122
COCCNC(=S)N/N=C(\C)c1ccccc1O | -8 | -3 | 15 | 3 | 0 | 43* | 22* | 2
SMILES | HTR5A inv ag | MOR-DOR ag | OPRM1-OPRD1 inv | HTR2A ag | HTR5A ag ctr | sPLA2-III inh | hGIII sPLA2 conf | 535nm interf | others
COC(=O)[C@]12C[C@H](CC(=O)NCc3ccc(OC)c(OC)c3)C(=O)N(Cc3ccc(Cl)cc3Cl)C1=C[C@H](COCc1ccccc1)O[C@@H]2C | . | . | . | . | . | -20 | . | .
CC(COc1ccc(Cl)cc1)CN1CCC(C(O)(c2ccccc2)c2ccccc2)CC1 (stereo not given) | . | . | . | . | . | -6 | . | .
Cc1ccc(CNC(=O)c2ccc(N3CCC4(CC3)CC(c3cccc(Br)c3)=NO4)c(N)c2)cc1 | 6 | 2 | -11 | 0 | -1 | -3 | . | .
Cc1cc(-c2nn(-c3ccccc3F)cc2CN2CCC(C(N)=O)CC2)c(C)s1 | 4 | -1 | 3 | -5 | -1 | 0 | . | .
COc1ccccc1Nc1nc(-c2c(C)[nH]c3ccccc23)cs1 | 3 | -1 | 5 | 0 | -1 | 20* | 20* | 9.8*
COC(=O)c1cc2c(c3c4cc(C)ccc4n(S(=O)(=O)c4ccc(C)cc4)c13)C(=O)N(Cc1ccccc1OC)C2 | . | . | . | . | . | 14 | . | .
C/C(=C/c1nc(N)n(Cc2ccccc2)c1Cc1ccccc1)Cn1[nH]c(=O)n(-c2ccccc2)c1=O | . | . | . | . | . | 10 | . | .
O=C(c1nnsc1S(=O)(=O)c1ccc(Cl)cc1)N1CCOCC1 | 4 | -5 | 25 | -4 | -1 | -1 | . | .
O=C(Nc1cccs1)Nc1c(F)c(F)cc(F)c1F | 14 | -2 | 9 | 0 | 1 | 21* | -1 | -2
C=CCN1[C@H](C#N)[C@@H](c2ccc(C#Cc3cccc(OC)c3)cc2)[C@H]1CO | . | . | . | . | . | -2 | . | .
CCCCc1ccc(NC(=S)N2CCCC2)cc1 | -45 | -2 | 12 | -1 | 12* | 20* | 10 | -9
Nc1ccc(N2CCN(c3cccc(Cl)c3)CC2)cc1 | -9 | 0 | -3 | 11 | 3 | 23* | 10 | 5
COc1ccc(N2C(=O)c3ccccc3NC2c2ccc(OC)c(CSc3ccccn3)c2)cc1 (stereo not given) | 12 | 8 | -48 | -1 | 1 | -1 | . | .
Cc1nc2ccc([N+](=O)[O-])cc2s1 | -10 | -2 | 11 | 4 | 4 | 3 | . | .
COc1ccc(/C=C/c2c(-c3ccc(OC)cc3)sc3ccc(N4CCOCC4)cc23)cc1 | 0 | -1 | 4 | 2 | 0 | . | . | .
CC1CCC2(CCC(=O)N2CCCO)CC1 (stereo not given) | . | . | . | . | . | 4 | . | .
COc1cc(Sc2ccc(C)cc2)c(OC)cc1N | -6 | 6 | -34 | -5 | 9 | 22* | 38* | 9.1*
